Bioassay records as filed in PubChem BioAssay.
hERG WT inh: inhibitors of human wildtype KCNH2 potassium channel; Q12809; U2OS, BacMam KCNH2, thallium flux FluxOr; stronger effect = lower value; activity change, % at 1.84 µM; actives 0.37% (n = 340,000);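 active means maximum activity change below -70%; inconclusive means maximum activity change between -70% and -50%; inactive means maximum activity change above -50%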; further: on the % scale 0 is the no-effect control and ±100 the full control effect
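U2OS cells were transduced with wild-type KCNH2 virus (2.03 x 10^8 / mL) for 4 h at room temperature, then cultured overnight at 37 C. Thallium flux was read with FluxOr dye. Rate constants were normalized to DMSO controls.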
KCNH2 3.1 block: blocks the human KCNH2 3.1 channel isoform; actives 0.95% (n = 340,000); U2OS KCNH2 3.1, thallium flux FluxOr; stronger effect = lower value; activity change, % (tested at about 1.8 µM);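 active means maximum activity change below -70%; inconclusive means maximum activity change from -70% to -50%; inactive means maximum activity change above -50%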;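 further: thallium influx rate constant from kinetic fluorescence after stimulation buffer; on the % scale 0 is the no-effect control and ±100 the full control effect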
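Kinetic fluorescence (2 min after stimulation buffer) measures Tl+ influx through KCNH2 3.1 expressed by viral transduction in U2OS cells; the rate constant is normalized against DMSO controls serving as positive and negative references.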
Tb PFK inh: T. brucei PFK enzyme inhibition; O15648; T. brucei PFK, ADP-Glo luminescence; Potency, µM (top dose mostly 57.5 µM), without a hit: top-dose activity, negative = inhibition, most hits filed as inhibitors; actives 0.17% (n = 330,000); AID 485367; active means well fitted inhibition curve with a large enough effect; inconclusive means small, poorly fitted or top-dose-only effect, or effect the other way;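 further: potency means the concentration at half of the fitted maximal effect; 0% = uninhibited 1x PFK enzyme wells and -100% = no-enzyme wells; nearly all actives have a fitted effect of over 60% in size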
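Activity is normalized to no-enzyme wells (full inhibition) and 1.25 nM enzyme wells (no inhibition). Reaction: 0.5 mM F6P, 0.1 mM ATP, 45 min RT, ADP-Glo luminescence; concentration-response curves fitted and classed by quality.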
TSG101-PTAP inh: blocks PTAP/TSG101 interaction to inhibit HIV-1 budding. Q99816. Fluorescence polarization, FITC-PTAP peptide / Tsg101 binding. Potency, µM (top dose mostly 115 µM), for the others: at the top dose activity change, negative = inhibition, most hits filed as inhibitors. 340,000 tested, under 10 active. AID 493005; active means well fitted inhibition curve with a large enough effect in the main read-out, with a control signal flat, not every such curve was filed as active; inconclusive means small, poorly fitted or top-dose-only effect, or effect the other way, or a change in a side signal; inactive means no such curve, though single readings can be large or run the other way; further: potency means the concentration at half of the fitted maximal effect; % of control where 0% means no effect
Target sequence (Q99816 whole entry, looked up): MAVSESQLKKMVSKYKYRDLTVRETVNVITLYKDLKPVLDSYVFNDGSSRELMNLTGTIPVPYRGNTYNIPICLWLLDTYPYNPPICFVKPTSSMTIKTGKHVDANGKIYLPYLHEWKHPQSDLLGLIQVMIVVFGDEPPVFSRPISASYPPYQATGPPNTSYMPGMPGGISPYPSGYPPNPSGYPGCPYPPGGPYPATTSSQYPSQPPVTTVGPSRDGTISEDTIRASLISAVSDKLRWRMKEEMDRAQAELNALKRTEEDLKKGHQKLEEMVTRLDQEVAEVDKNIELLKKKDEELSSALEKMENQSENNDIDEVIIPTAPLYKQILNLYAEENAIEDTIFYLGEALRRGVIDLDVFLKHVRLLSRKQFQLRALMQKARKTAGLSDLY
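FP read-out: FITC-PTAP peptide, 50 nM final, binding Tsg101 binding domain, 10 uM final; 20 min, r.t.; 10 mM HEPES pH 7.5, 0.15 M NaCl, 0.01% Tween 20, 3 mM EDTA, 0.1 mM TCEP.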
The depositor's hits bear a star; u = inconclusive; x = no result shown. Rows were chosen to be rich in hits. Some 1.2% of all compounds tested hit in one or more screens of this group.

SMILES	hERG WT inh	KCNH2 3.1 block	Tb PFK inh	TSG101-PTAP inh
Cc1ccc(NC(=S)NCCc2cnc[nH]2)cc1C	4	2	-11%	-3%
CCC(=Nc1ccc2c(c1)CCC2)c1c(O)n(-c2ccc(OC)cc2)c(=O)[nH]c1=O	-104*	4	2%	-1%
CN1C(=O)c2ccccc2NC(=O)C1Cc1ccccc1 (configuration not stated)	-11	2	-13%	3%
COc1ccc(C(CNC(=O)Cc2ccc(Cl)c(Cl)c2)N(C)C)cc1 (configuration not stated)	16	3	-11%	-1%
O=C(COc1ccc(Br)cc1)N1CCN(Cc2c[nH]c3ccccc23)CC1	-80*	-72*	-9%	-1%
CCOC(=O)C1(CCc2ccccc2)CCN(Cc2cccc3c2OCO3)CC1	-112*	-97*	0%	0%
CN1CC=C(/C=C/c2ccc(-c3ccccc3)cc2)CC1	8	-90*	3%	-1%
C[C@H]1CC[C@H]2NCCN[C@H]2C1	-18	-1	-3%	-9%
O=c1[nH]c(=O)n(-c2ccc(Cl)cc2)c(O)c1C=Nc1ccc(S(=O)(=O)Nc2nccs2)cc1	1	4	0%	-1%
CS(=O)(=O)c1ccc(C2=C(CNC(=O)c3ccc([N+](=O)[O-])cc3)[C@H]3CC[C@@H](C2)N3Cc2ccccc2)cc1	-86*	-101*	x	x
C=C1C(=O)[C@@]23C[C@H]4[C@@H]5[C@@]6(C)CCC[C@@]57[C@@H]2[C@@H](O)[C@@H]1C[C@H]3[C@H]7N4C6	-2	10	x	-13%
C=CCC1(CCCCC)C(=O)NC(=S)NC1=O	-82*	9	x	-2%
Cc1ccc(S(=O)(=O)c2nc(-c3ccccc3Cl)oc2N(C)C2CCN(C)CC2)cc1	u	-80*	0%	0%
Cn1c(O)c(/C=C/C=Nc2ccccc2)c(=O)n(C)c1=O	-88*	1	3%	1%
CCCCC(=O)N/N=C/c1c(O)n(CCc2ccc(OC)c(OC)c2)c(=O)[nH]c1=O	6	4	-4%	-3%
CC(C)C[C@H]1CN([C@@H](CC(C)C)CN2CCCC2CN2C(=S)NC[C@@H]2Cc2ccc(O)cc2)C(=S)N1CC1CCCCCC1 (some centres not stated)	0	-7	x	u
CC(C)OP(=O)(OC(C)C)C(NCc1ccccc1)c1ccccc1 (configuration not stated)	-13	-3	-9%	6%
CCN(CC)P(=O)(c1nccn1C)N(CC)CC	-5	-2	0%	-1%
Cc1ccc(-n2sc3ccccc3c2=O)cc1	-11	-7	9.5µM*	-6%
O=S(=O)(NC1CCCCC1)OCC(Cl)(Cl)Cl	-7	3	7%	-3%
COC(=O)C1=C(c2cccc(OC)c2OC)C[C@@H]2CC[C@H]1N2C(=O)NCc1ccc(F)cc1	-1	-126*	x	2%
CCCNC(=O)N1[C@H]2CC[C@@H]1C(C(=O)OC)=C(c1ccc(OC(F)(F)F)cc1)C2	15	3	-13%	-3%
Oc1ccc2c3c1O[C@H]1c4[nH]c5ccccc5c4C[C@@]4(O)[C@@H](C2)N(CC2CC2)CC[C@]314	34	-70*	-6%	1%
COc1ccc(CN2CCN(C(=O)COc3ccc4ccccc4c3)CC2)c(OC)c1	-24	-93*	0%	-3%
Cc1nn(C(C)(C)C)c(C)c1/C=N/OC(=O)Nc1ccc(Cl)c(Cl)c1	8	-29	17µM*	-2%
SMILES	hERG WT inh	KCNH2 3.1 block	Tb PFK inh	TSG101-PTAP inh
COc1cccc(OP(=O)(Nc2ccccc2)Oc2cccc(OC)c2)c1	-1	2	-1%	-11%
O=C(c1cc([N+](=O)[O-])ccc1N1CCNCC1)N1CCOCC1	-3	0	u	-6%
Cc1ccc2c(C)cccc2c1	-8	0	x	0%
CCOC(=O)c1cccc(C2=C(CNC(=O)c3nccs3)[C@H]3CC[C@@H](C2)N3Cc2ccccc2)c1	18	-84*	x	x
CN1CCN(Cc2cc(=O)n3ccsc3n2)CC1	6	-81*	u	-5%
CC(C)(C)c1ccc(C(=O)C2CCCN(C3CCC3)C2)cc1 (configuration not stated)	-1	1	1%	-2%
C=CCN1C(=O)C2(C(C(=O)OCC)=C(N)Oc3ccccc32)c2c1c1ccccc1oc2=O (configuration not stated)	-3	-109*	-10%	1%
Fc1ccc(Cn2nnnc2CN2CCC(n3nnc4cc(C(F)(F)F)ccc43)CC2)cc1	-22	-98*	1%	-4%
S=P1(Oc2ccccc2)Nc2ccccc2N1	1	-4	x	-2%
CCOc1cc2c(cc1OCC)-n1cccc1C(c1ccc(OC(F)F)cc1)NC2 (configuration not stated)	-13	-82*	1%	-1%
CC(Cc1ccccc1)NCC(=O)Nc1cc(N(C)C)nc2ccccc12 (configuration not stated)	2	-100*	-4%	1%
O=C1C2C3CCC(O3)C2C(=O)N1CCO (configuration not stated)	-4	13	-5%	-5%
COc1cc(CC(=O)N2C[C@H]3C[C@@H](C2)c2cccc(=O)n2C3)cc(OC)c1OC	-199*	1	-2%	0%
CN1CC(C(=O)c2ccc([N+](=O)[O-])cc2)C(c2ccc(Cl)cc2)C1 (configuration not stated)	-13	-73*	8%	-5%
CN(C)CCSCc1nnc2n1-c1ccc(Cl)cc1C(c1ccccc1Cl)=NC2	-32	-76*	x	-6%
COC(=O)C1=C(c2cccc(OCc3ccccc3)c2)C[C@@H]2CC[C@H]1N2C(=O)NCCOc1ccccc1	-4	-4	9%	-1%
O=[N+]([O-])c1cccc(CN2CCN(Cc3ccc(Cl)cc3)CC2)c1	-9	-84*	-2%	0%
O=[N+]([O-])c1cc(-n2cnnn2)c(O)c([N+](=O)[O-])c1	-3	-11	0%	-7%
CCOc1ccc(CN2CCCC(C(=O)c3ccccc3OC)C2)cc1 (configuration not stated)	-30	-84*	-2%	0%
Cc1nc2cc(C(F)(F)F)ccc2n1C1CCN(Cc2nnnn2Cc2ccc3c(c2)OCO3)CC1	-16	-77*	3%	-1%
O=[N+]([O-])c1cnc[nH]1	-4	15	-7%	0%
C/C(=N\NC(=O)c1ccncc1)c1c(O)n(Cc2ccccc2)c(=O)[nH]c1=O	-11	-3	-12%	-4%
COc1ccc(OC)c(CC(=O)O)c1	-6	-8	-1%	-4%
O=P(NC(c1ccccc1)c1ccccc1)(Oc1ccccc1)Oc1ccccc1	23	-88*	-1%	-1%
O=C(c1c[nH]c2ccc(S(=O)(=O)N3CCOCC3)cc2c1=O)N1CCC2(CC1)OCCO2	0	-2	7%	-2%
